Shown are actives, neighbours in structure and some others; about 2.6% of the full set was active somewhere.
eIF4H inh: inhibitors of RNA binding by human eIF4H; eIF4H fluorescence polarization binding assay; inhibition, % at 35 µM; 0.94% of 290,000 active; AID 2012;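 note: calls also rest on retests at 20 µM and on dose response follow-up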
PABP FP inh: PABP-poly(A) binding inhibition; calls only at 35 µM; AID 2014; 1% of 290,000 active; PABP-poly(A) RNA binding, fluorescence polarization;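 note: calls also rest on retests at 20 µM and on dose response follow-up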
PABP1 MLLE inh: inhibitors of microRNA-mediated deadenylation, human PABP1 MLLE binding; P11940; 0.36% of 360,000 active; AID 588489; inhibition, % at 20 µM; GST-MLLE / FITC-PAM2 fluorescence polarization; in the data active = inhibition above about 35%, passing the limit was not always enough
PHOSPHO1 inh: blocks human PHOSPHO1 phosphatase activity; Q8TCT1; recombinant PHOSPHO1, absorbance phosphatase assay; inhibition, % at 13.3 µM; 1.1% of 290,000 active; AID 1565; in the data active = inhibition above about 60%
A3A deaminase: human APOBEC3A DNA deaminase inhibition. P31941. recombinant A3A, FAM/TAMRA ssDNA deamination fluorescence. inhibition, % at 20 µM. 0.41% of 330,000 active;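 active = at least 40% inhibition at 20 µM here, with at most 30% in a related deaminase screen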
Target sequence (P31941 whole entry, looked up): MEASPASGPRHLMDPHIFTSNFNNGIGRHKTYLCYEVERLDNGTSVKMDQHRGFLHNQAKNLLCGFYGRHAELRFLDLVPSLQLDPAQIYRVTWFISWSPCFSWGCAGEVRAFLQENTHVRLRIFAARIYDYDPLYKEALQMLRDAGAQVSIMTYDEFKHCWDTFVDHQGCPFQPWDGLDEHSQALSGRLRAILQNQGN
A3G deaminase: inhibitors of human APOBEC3G DNA deaminase | inhibition, % at 20 µM | 0.28% of 330,000 active | Q9HC16 | AID 493012 | recombinant A3G, ssDNA deamination FAM/TAMRA fluorescence;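 active = inhibition of at least 40% at 20 µM, with no more than 30% in the related APOBEC3A deaminase screen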
Hits are given with their value; – = inactive; ? = inconclusive; · = no result given; + = active, no number. Unless noted, the rule behind the calls is not given here.

SMILES	eIF4H inh	PABP FP inh	PABP1 MLLE inh	PHOSPHO1 inh	A3A deaminase	A3G deaminase
O=C1COc2ccccc2N1Cc1c(F)cccc1Cl	–	–	–	–	–	–
CCc1noc(C)c1C(=O)Nc1cc(S(=O)(=O)N2CCOCC2)ccc1OCC(F)(F)F	·	·	–	·	–	–
CCOC(=O)c1cnc(SCC(=O)c2ccccc2)nc1N	–	–	–	102	–	–
O=c1[nH]c2cc3c(cc2cc1CN(CCc1ccccc1)Cc1nnnn1CC1CCCO1)OCO3 (stereo unspecified)	?	+	–	–	–	–
COc1ccc(C(=O)CSc2n[nH]c(-c3ccco3)n2)cc1	71	+	–	–	–	–
CCOc1ccc2[nH]c(=O)c(CN(Cc3ccccc3)C(=O)N3CCCC3)cc2c1	–	–	–	73.7	–	–
CCOC(=O)c1ccc2c(c1)n(CC)c(/C=C/Nc1ccccc1)[n+]2CC	–	–	–	–	–	–
CCn1c(-c2cc(Br)ccc2O)n[nH]c1=S	·	·	–	·	–	–
CCc1nc(SCC(=O)c2ccc(C)c(C)c2)n[nH]1	–	–	–	99	–	–
Cn1sccc1=O	·	·	36.9	·	–	–
COC(=O)C(C)NC(=O)CNS(=O)(=O)c1ccc(F)cc1 (stereo unspecified)	–	–	–	–	–	–
CCCN(CC(=O)Nc1ccc(C(C)=O)cc1)CC(=O)Nc1ccccc1C	?	+	–	–	–	–
O=C1COc2ccc(C(=O)CSc3nc4ccccc4c(=O)n3-c3ccc(Cl)c(Cl)c3)cc2N1	–	–	–	–	–	–
CCOC(=O)N(C)c1c(CC)nc2c(OCc3cc(Cl)cc(Cl)c3)cccn12	·	·	–	·	·	·
COCCn1c(=NC(=O)c2ccc3c(c2)OCO3)c(C#N)cc2c(=O)n3cccc(C)c3nc21	–	–	·	–	·	·
COc1ccccc1NC(=O)CSc1nnc(-c2ccc(NC(C)=O)cc2)n1C	–	–	–	106	–	–
O=C(CNC(=O)c1ccc(Br)o1)OCc1ccc(Br)cc1	·	·	–	·	–	–
Cc1ccc(C)c(S(=O)(=O)Nc2ccc(O)c(Sc3ncn[nH]3)c2)c1	79	+	–	–	–	–
CC(Oc1ccc(Br)cc1)C(=O)NCc1ccccn1 (stereo unspecified)	–	–	–	–	–	–
CCn1c2ccccc2c2cc(N)ccc21	71.5	+	–	–	–	–
Cc1ccc2c(c1)-c1[nH]c(=S)ncc1CS2	–	–	–	–	–	–
Cc1nc(C)c(C(=O)OCC(=O)Nc2cccc(C)c2C)s1	·	·	–	·	–	–
C=CCn1c(SCc2nc3ccccc3[nH]2)nnc1-c1ccc(OC)cc1	–	–	–	91	–	–
C=C1c2cccc(O)c2C(O)=C2C(=O)[C@]3(O)C(O)=C(C(N)=O)C(=O)[C@@H](N(C)C)[C@@H]3[C@@H](O)[C@H]12	107.0	+	–	–	–	–
CN(C)c1nc(Nn2cnnc2)nc(N(C)C)n1	–	–	–	–	–	–
SMILES	eIF4H inh	PABP FP inh	PABP1 MLLE inh	PHOSPHO1 inh	A3A deaminase	A3G deaminase
CCc1ccccc1N(C(C)=O)c1nc(CCl)cs1	+	–	–	–	–	–
COc1ccc(S(=O)(=O)N2CCC(C(=O)N[C@@H](C)C(=O)NCc3ccco3)CC2)cc1	·	·	–	·	·	·
C[C@@H]1C=C(C(=O)NCc2ccccc2)O[C@H](OCc2ccc(CO)cc2)C1	–	–	–	–	–	–
COc1ccc(NS(=O)(=O)c2ccc(N3CCCC3)c(NC(=S)Nc3ccc(SC(F)F)cc3)c2)cc1	–	–	40	–	–	–
CN(CC(=O)Nc1ccc(OC(F)(F)F)cc1)S(=O)(=O)c1cnc[nH]1	–	–	–	–	–	–
O=C(NCCCc1ccccc1)c1c(O)nc2sccn2c1=O	·	·	–	·	–	–
O=C(c1cccc(S(=O)(=O)N2CCCCCC2)c1)N1CCN(c2ccccc2F)CC1	–	–	–	–	–	–
C=CCSc1nc2sc3c(c2c(=O)n1CC)CCc1ccccc1-3	–	–	–	87	–	–
C[n+]1cc[nH]c1SCC(=O)c1ccccc1	–	–	–	60	–	–
CCn1c(SCC(=O)N/N=C/C(C)=C/c2ccco2)nnc1-c1ccccc1	–	–	–	69.6	–	–
CCn1ccnc1CN(C)Cc1c(C(=O)N2CCCCCCC2)nc2ccc(Cl)cn12	–	–	–	–	–	–
O=C1CC(=O)N(Cc2ccco2)C(=S)N1	64	+	–	89	–	–
CCCCCNC(=O)CC1Nc2c3ccccc3nc(=S)n2C1=O (stereo unspecified)	–	–	–	65	–	–
COc1ccc(OC)c(CCNC(=O)C(C)n2nc(C)c3c(C)n(-c4ccc(C)cc4)nc3c2=O)c1 (stereo unspecified)	·	·	–	–	–	–
COC(=O)C1=C(C(=O)OC)C(c2cc(Br)ccc2O)c2sc(=O)[nH]c2S1 (stereo unspecified)	–	–	43.8	–	·	·
Cc1ccc(-c2ccc(SCC(=O)NC3CCCCC3)nn2)cc1	–	–	–	61.6	–	–
O=C(CSc1ncc(-c2ccc(F)cc2)[nH]1)Nc1cccc(O)c1	–	–	–	–	–	–
O=C(O)/C(=C\c1ccc(Cl)c([N+](=O)[O-])c1)c1ccc(S(=O)(=O)N2CCCCC2)s1	–	–	–	–	–	–
O=C(CN(c1ccccc1)S(=O)(=O)c1ccccc1)NCCSCc1ccco1	81	–	–	72	–	–
c1csc(Cc2nn3c(-c4n[nH]c5c4CCC5)nnc3s2)c1	–	+	–	–	–	–
Cc1ccc(C)c(NC(=S)NC(=O)c2cncc(Br)c2)c1	·	·	40	·	–	–
COCc1cc(CN2CCN(Cc3ccsc3)C(CCO)C2)ccc1OC (stereo unspecified)	–	–	–	–	–	–
Cc1cccc(NC(=O)C(NS(=O)(=O)c2ccc3c(c2)CCC(=O)N3)c2ccccc2)n1 (stereo unspecified)	–	–	44.1	–	–	–
Cn1nnnc1SCc1ccc(C(=O)Nc2ccccc2F)cc1	–	–	–	–	–	–
COC(=O)CN(c1ccccc1)S(=O)(=O)c1cc(Br)ccc1OC	–	–	–	–	–	–
SMILES	eIF4H inh	PABP FP inh	PABP1 MLLE inh	PHOSPHO1 inh	A3A deaminase	A3G deaminase
CC(=O)Nc1ccc(NC(=O)C2(C)CC2(Cl)Cl)cc1 (stereo unspecified)	–	–	–	–	–	–
COC(=O)c1c(NS(=O)(=O)Cc2ccccc2)sc2c1CCCC2	–	–	–	71	–	–
Nn1c(SCC(=O)Nc2ccc3c(c2)OCO3)nnc1-c1ccccc1	–	–	–	–	–	–
O=C(CCNS(=O)(=O)c1ccccc1C(F)(F)F)NNC(=O)C1COc2ccccc2O1 (stereo unspecified)	·	·	–	·	–	–
Cc1ccc(C(=O)NCC(=O)N2CCC(Cc3ccccc3)CC2)cc1	–	–	–	62.6	–	–
CCn1cc(C(=O)OCC(=O)c2cc(C)n(-c3ccc(OC(F)F)cc3)c2C)c(=O)c2ccc(C)nc21	–	–	–	–	–	–
